According to PubChem BioAssay (NCI):
This is part of a sample that, as a whole, favours compounds with a hit. Of some 83,000 tested, about 20% had one in any assay.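 Single-concentration screen, 48 h exposure, 96-well plates. Endpoint: percent growth. Below 10 = active.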 Unmarked numbers belong to inactive results. Activity calls are given as the source filed them.

system: HT29 colon; experiment: NCI-60 one-dose screen, 48 h (100 = growth as untreated, 0 = no growth, -100 = all killed); settings: 10 µM

| SMILES | growth |
| --- | --- |
| COc1cc2cc(C(=O)N3C[C@@H](CCl)c4c3cc(OC(=O)N3CCN(C)[C@@H]5CSSC[C@@H]53)c3ccccc43)[nH]c2c(OC)c1OC | -6.59% (active) |
| COc1cc2cc(C(=O)N3C[C@@H](CCl)c4c3cc(OC(=O)N3CCN(C(=O)CCC(=O)N5CCN(C)CC5)[C@@H]5CSSC[C@@H]53)c3ccccc43)[nH]c2c(OC)c1OC | -84.3% (active) |
| COC(=O)c1ccc(-n2cc(CCCN(CCNc3ccnc4cc(Cl)ccc34)C(=O)CCC(=O)O[C@@H]3O[C@@H]4OC5(C)CC[C@H]6[C@H](C)CC[C@@H]([C@H]3C)[C@@]46OO5)nn2)cc1 | 5.91% (active) |
| O=C([Se]C1C=CCCC1)c1ccc(C(=O)[Se]C2C=CCCC2)s1 (configuration not stated) | -25.6% (active) |
| O=C(/C=C/c1cccc(Br)c1)c1nc2ccccc2n1Cc1ccc(F)cc1 | 7.15% (active) |
| CC[C@]12C=CCN3CC[C@@]4(c5ccc(OC)cc5N(C)[C@H]4[C@@](O)(C(=O)OC)[C@@H]1OC(=O)CCC[P+](c1ccc(C)cc1)(c1ccc(C)cc1)c1ccc(C)cc1)[C@@H]32 | -80.7% (active) |
| O=C(NC([Se])=NC1CCCCC1)c1ccccc1 | 29.7% |
| O=C(/C=C/c1ccc(F)cc1)c1nc2ccccc2n1Cc1ccc(F)cc1 | -30.5% (active) |
| O=C(/C=C/c1ccccc1)c1nc2ccccc2n1Cc1ccc(Br)cc1 | -60.3% (active) |
| C=CC[Se]C(=O)c1cncc(C(=O)[Se]CC=C)c1 | -14.4% (active) |
| COc1ccc(OC)c(/C=C/C(=O)c2nc3ccccc3n2Cc2ccc(F)cc2)c1 | -44.7% (active) |
| O=C(/C=C/c1ccc(F)cc1)c1nc2ccccc2n1Cc1ccc(Br)cc1 | -33.2% (active) |
| CC[C@]12C=CCN3CC[C@@]4(c5ccc(OC)cc5N(C)[C@H]4[C@@](O)(C(=O)OC)[C@@H]1OC(=O)CCCC[P+](c1ccc(C)cc1)(c1ccc(C)cc1)c1ccc(C)cc1)[C@@H]32 | -81.8% (active) |
| CC(C)N=C([Se])NC(=O)c1cccs1 | 27.9% |
| CC1=C(CCC=NNC(N)=O)C2=C(C)C3(CC3)[C@@](C)(O)C(=O)C2=C1 | -31% (active) |
| Cc1ccc2[nH]c(=S)n(-c3ccc(F)cc3)c(=O)c2c1 | 107% |
| C#CC[Se]C(=O)c1ccc2n[se]nc2c1 | 39.6% |
| CC1=C(COCCOC(=O)c2ccc(S(=O)(=O)F)cc2)C2=C(C)C3(CC3)[C@@](C)(O)C(=O)C2=C1 | -28.5% (active) |
| CC12CCC3(CCC(=O)NCCCNc4ccnc5cc(Cl)ccc45)[C@@](C)(OO[C@]3(C)O1)O2 | 10.7% |
| O=C(/C=C/c1ccc(Br)cc1)c1nc2ccccc2n1Cc1ccc(Br)cc1 | -27.6% (active) |
| COC(=O)CCn1c(-c2ccc(-n3cc(-c4ccc(O[C@H]5O[C@@H]6OC7(C)CC[C@H]8[C@H](C)CC[C@@H]([C@H]5C)[C@@]68OO7)cc4)nn3)cc2)nc2ccccc21 | 22.5% |
| CC1=C(C=O)C2=C(C)C3(CC3)[C@@](C)(O)C(=O)C2=C1 | 15.8% |
| N#C[Se]CC(=O)Nc1cccc(C(F)(F)F)c1 | -31.9% (active) |
| CCC[Se]C(=O)c1ccc(C(=O)[Se]CCC)s1 | -58.5% (active) |
| C[C@H]1[C@@H](CC(=O)N[C@@H](Cc2coc3ccccc23)B(O)O)O[C@@H]2OC3(C)CC[C@H]4[C@H](C)CC[C@@H]1[C@@]24OO3 | -57.6% (active) |
| O=C(/C=C/c1ccco1)c1nc2ccccc2n1Cc1ccc(F)cc1 | 68% |
| COC(=O)C[C@](O)(CCC(C)C)C(=O)O[C@H]1C(OC)=C[C@@]23CCCN2CCc2cc4c(cc2[C@@H]13)OCO4 | -47.5% (active) |
| C[C@H]1[C@H](OC(=O)CCC(=O)N(CCCc2cn(-c3ccc(C#N)cc3)nn2)CCNc2ccnc3cc(Cl)ccc23)O[C@@H]2OC3(C)CC[C@H]4[C@H](C)CC[C@@H]1[C@@]24OO3 | 18.6% |

system: SNB-75 CNS; experiment: as above; settings: 10 µM

| SMILES | growth |
| --- | --- |
| COc1cc2cc(C(=O)N3C[C@@H](CCl)c4c3cc(OC(=O)N3CCN(C)[C@@H]5CSSC[C@H]53)c3ccccc43)[nH]c2c(OC)c1OC | -74.3% (active) |
| CC1=C(CCC=O)C2=C(C)C3(CC3)[C@@](C)(O)C(=O)C2=C1 | -96.9% (active) |
| COC(=O)C[C@](O)(CCC(C)C)C(=O)O[C@@H]1C(OC)=C[C@]23CCCN2CCc2cc4c(cc2[C@H]13)OCO4 | -32.9% (active) |
| O=C(/C=C/c1ccc(Cl)cc1)c1nc2ccccc2n1Cc1ccc(F)cc1 | 60.9% |
| CC[C@]12C=CCN3CC[C@@]4(c5ccc(OC)cc5N(C)[C@H]4[C@@](O)(C(=O)OC)[C@@H]1OC(=O)CCC[P+](C1CCCCC1)(C1CCCCC1)C1CCCCC1)[C@@H]32 | -61.4% (active) |
| CC1=C2C(=C[C@@](C)(COP(=O)(Oc3ccccc3)Oc3ccccc3)[C@@H]2O)C(=O)[C@@](C)(O)C12CC2 | -94% (active) |
| CC(=O)Oc1ccccc1C(=O)NC([Se])=NC1CCCCC1 | -75.3% (active) |
| CCOP(=O)(CC(F)(F)C(F)(F)F)OCC | 79.4% |
| CC(C)C[C@H](NC(=O)CNC(=O)C[C@H]1O[C@@H]2OC3(C)CC[C@H]4[C@H](C)CC[C@@H]([C@H]1C)[C@@]24OO3)B(O)O | -15.7% (active) |
| C[C@H]1[C@@H](Oc2ccc(-c3cn(-c4ccnc5cc(Cl)ccc45)nn3)cc2)O[C@@H]2OC3(C)CC[C@H]4[C@H](C)CC[C@@H]1[C@@]24OO3 | 61.6% |
| C[C@H]1[C@H](OC(=O)CCC(=O)N(CCCc2cn(-c3ccc([N+](=O)[O-])cc3)nn2)CCNc2ccnc3cc(Cl)ccc23)O[C@@H]2OC3(C)CC[C@H]4[C@H](C)CC[C@@H]1[C@@]24OO3 | 89.2% |
| COc1cc2cc(C(=O)N3C[C@@H](CCl)c4c3cc(OC(=O)N3CCN(C)[C@@H]5CSSC[C@@H]53)c3ccccc43)[nH]c2c(OC)c1OC | -87.6% (active) |
| COc1cc2cc(C(=O)N3C[C@@H](CCl)c4c3cc(OC(=O)N3CCN(C(=O)CCC(=O)N5CCN(C)CC5)[C@@H]5CSSC[C@@H]53)c3ccccc43)[nH]c2c(OC)c1OC | -90.1% (active) |
| COC(=O)c1ccc(-n2cc(CCCN(CCNc3ccnc4cc(Cl)ccc34)C(=O)CCC(=O)O[C@@H]3O[C@@H]4OC5(C)CC[C@H]6[C@H](C)CC[C@@H]([C@H]3C)[C@@]46OO5)nn2)cc1 | 67.3% |
| O=C([Se]C1C=CCCC1)c1ccc(C(=O)[Se]C2C=CCCC2)s1 (configuration not stated) | -77.6% (active) |
| O=C(/C=C/c1cccc(Br)c1)c1nc2ccccc2n1Cc1ccc(F)cc1 | 32.9% |
| CC[C@]12C=CCN3CC[C@@]4(c5ccc(OC)cc5N(C)[C@H]4[C@@](O)(C(=O)OC)[C@@H]1OC(=O)CCC[P+](c1ccc(C)cc1)(c1ccc(C)cc1)c1ccc(C)cc1)[C@@H]32 | -61.2% (active) |
| O=C(NC([Se])=NC1CCCCC1)c1ccccc1 | 17.8% |
| O=C(/C=C/c1ccc(F)cc1)c1nc2ccccc2n1Cc1ccc(F)cc1 | 20.6% |
| O=C(/C=C/c1ccccc1)c1nc2ccccc2n1Cc1ccc(Br)cc1 | 16.2% |

| SMILES | growth |
| --- | --- |
| C=CC[Se]C(=O)c1cncc(C(=O)[Se]CC=C)c1 | -61.4% (active) |
| COc1ccc(OC)c(/C=C/C(=O)c2nc3ccccc3n2Cc2ccc(F)cc2)c1 | 15.4% |
| O=C(/C=C/c1ccc(F)cc1)c1nc2ccccc2n1Cc1ccc(Br)cc1 | 44.5% |
| CC[C@]12C=CCN3CC[C@@]4(c5ccc(OC)cc5N(C)[C@H]4[C@@](O)(C(=O)OC)[C@@H]1OC(=O)CCCC[P+](c1ccc(C)cc1)(c1ccc(C)cc1)c1ccc(C)cc1)[C@@H]32 | -87.6% (active) |
| CC(C)N=C([Se])NC(=O)c1cccs1 | -28.6% (active) |
| CC1=C(CCC=NNC(N)=O)C2=C(C)C3(CC3)[C@@](C)(O)C(=O)C2=C1 | -96.2% (active) |
| Cc1ccc2[nH]c(=S)n(-c3ccc(F)cc3)c(=O)c2c1 | 100% |
| C#CC[Se]C(=O)c1ccc2n[se]nc2c1 | 56.5% |
| CC1=C(COCCOC(=O)c2ccc(S(=O)(=O)F)cc2)C2=C(C)C3(CC3)[C@@](C)(O)C(=O)C2=C1 | -15.9% (active) |
| CC12CCC3(CCC(=O)NCCCNc4ccnc5cc(Cl)ccc45)[C@@](C)(OO[C@]3(C)O1)O2 | -4.41% (active) |
| O=C(/C=C/c1ccc(Br)cc1)c1nc2ccccc2n1Cc1ccc(Br)cc1 | 45% |
| COC(=O)CCn1c(-c2ccc(-n3cc(-c4ccc(O[C@H]5O[C@@H]6OC7(C)CC[C@H]8[C@H](C)CC[C@@H]([C@H]5C)[C@@]68OO7)cc4)nn3)cc2)nc2ccccc21 | 48.5% |
| CC1=C(C=O)C2=C(C)C3(CC3)[C@@](C)(O)C(=O)C2=C1 | 16.5% |
| N#C[Se]CC(=O)Nc1cccc(C(F)(F)F)c1 | -23.5% (active) |
| CCC[Se]C(=O)c1ccc(C(=O)[Se]CCC)s1 | -31.2% (active) |
| C[C@H]1[C@@H](CC(=O)N[C@@H](Cc2coc3ccccc23)B(O)O)O[C@@H]2OC3(C)CC[C@H]4[C@H](C)CC[C@@H]1[C@@]24OO3 | -19.3% (active) |
| O=C(/C=C/c1ccco1)c1nc2ccccc2n1Cc1ccc(F)cc1 | 28.7% |
| COC(=O)C[C@](O)(CCC(C)C)C(=O)O[C@H]1C(OC)=C[C@@]23CCCN2CCc2cc4c(cc2[C@@H]13)OCO4 | -48.8% (active) |
| C[C@H]1[C@H](OC(=O)CCC(=O)N(CCCc2cn(-c3ccc(C#N)cc3)nn2)CCNc2ccnc3cc(Cl)ccc23)O[C@@H]2OC3(C)CC[C@H]4[C@H](C)CC[C@@H]1[C@@]24OO3 | 72.1% |
